Consider 92 compounds from PubChem BioAssay AID1347056 (Sanford-Burnham Center for Chemical Genomics, 2019).

Molecules are shown by their SMILES. In all, about 360,000 compounds went through this assay and about 3,600 (1%) were called active.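 The calls were made as follows: active = compounds whose plate-normalised and pattern-corrected inhibition of the luciferase reporter signal at the single screening dose is 50% or more; inactive = the rest.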 The list comes from a sample in which actives are over-represented; it also holds similar structures and randomly drawn compounds.

This assay in a line: inhibitors of TROY-driven NF-kB signaling, primary screen, Q293 LMP1-TROYcd cells, NF-kB luciferase, uHTS (AID 1347056). The note with it: Q293 LMP1-TROYcd NF-kB luciferase reporter, 4 h; at 10 µM; stronger effect = higher value.
As to `COc1cccc(-c2nn(-c3ccccc3)cc2/C=C(\C#N)C(=O)NCCCn2ccnc2)c1`, the inhibition is -24.5% (inactive).

As for `Cc1cccc(-n2ncc(Cl)c(Cl)c2=O)c1`, the inhibition was 72.5% (active). Then `Cc1cc(N)n(-c2ccc(S(=O)(=O)N3CCCC3)cc2[N+](=O)[O-])n1`, with 1.51% (inactive). Then `CC1(c2ccccc2)NC(=O)N(CC(=O)Nc2cc(Cl)ccc2N2CCOCC2)C1=O` (configuration not stated), with -24.9% (inactive); and `COc1ccc(NC(=O)CCCNC(=O)Cn2cnc3sc4c(c3c2=O)CCCC4)cc1OC`, with -6.14% (inactive). As to `COC(=O)CSc1snnc1-c1ccc(Cl)c(Cl)c1`, the inhibition is -45.5% (inactive). For `Cc1cc(C(=O)COc2ccccc2Cl)c(C)n1C1CC1` the value was -42.6% (inactive); for `Cc1[nH]c(=O)c(C(=O)/C=C/c2ccccc2)c2c1CCCC2`, 52% (active); for `CC(=O)C1=C(O)C(=O)N(c2ccc(Br)cc2)C1c1ccc([N+](=O)[O-])cc1` (configuration not stated), -18.5% (inactive). Then `CCCn1c(C)cc(C(=O)COC(=O)c2c(C)nn(-c3ccccc3)c2C)c1C`, with -3.58% (inactive); and `O=C(Nc1ccc(Br)c2cccnc12)c1ccc(Cn2cc([N+](=O)[O-])cn2)o1`, with -32.5% (inactive); and `COc1ccc(OC)c(C(O)c2nc3ccccc3n2C)c1` (configuration not stated), with -7.8% (inactive). With `CCOc1ccc(C2c3[nH]c4ccccc4c3CCN2Cc2cccn2-c2ncccn2)cc1` (configuration not stated), the inhibition is 47.5% (inactive). For `CCC1Nc2ncnc(N3CCN(c4ccccc4)CC3)c2N(Cc2ccc(Cl)cc2)C1=O` (configuration not stated) the value was 18.3% (inactive).

On to `O=C1N[C@H](Cc2c[nH]c3ccccc23)COC(=O)[C@H](Cc2ccc(F)cc2)C/C=C\C[C@H]1CC(=O)N(CCO)Cc1ccccc1`, for which the inhibition was 19% (inactive).

Consider `Cc1noc(C)c1C(=O)NC(C)c1ccc2c(c1)OCO2` (configuration not stated), for which the inhibition is 1.6% (inactive).

Consider `Cc1ccc(N2CCN(c3ccc([N+](=O)[O-])cn3)CC2)c(C)c1`, for which the inhibition is 5.6% (inactive).

In the case of `c1ccc(-c2nnc(SCc3nc4ccccc4[nH]3)o2)cc1`, the inhibition is 57.9% (active). Then `CCOc1ccc(C(C(=O)NC2CCCC2)N(C(=O)c2snc(C(N)=O)c2N)C2CCCC2)cc1` (configuration not stated), with -0.96% (inactive); and `C/C(=N\NC(=O)c1ccc(NS(=O)(=O)c2cccs2)cc1)c1ccc2ccccc2c1`, with -29.3% (inactive). Regarding `CCN(CC)C(=O)C1CCC(C)(C(=O)O)C1(C)C` (configuration not stated), the inhibition was 7.66% (inactive). For `O=[N+]([O-])c1cc(S(=O)(=O)NCCc2ccccn2)ccc1Cl` the value was -5.27% (inactive); for `O=C(Nc1ccc2ccccc2c1)Nc1ccc2snnc2c1`, 69.7% (active). In the case of `O=C(O)c1ccc2c(=O)n3c(nc2c1)/C(=C/c1ccc(OC(F)F)cc1OC(F)F)CC3`, the inhibition was 1.62% (inactive). Then `COc1cc2c(cc1OC)CN(C(=O)c1ccc(S(=O)(=O)N3CCCCCC3)cc1)CC2`, with -2.54% (inactive); and `COc1ccc(CCNc2cc(N3CCN(C(=O)c4ccccc4OC)CC3)ccc2[N+](=O)[O-])cc1OC`, with 64% (active); and `Cc1nnc(OCC(=O)NCCC2=CCCCC2)c2ccccc12`, with -8.28% (inactive). Then `O=C(Cn1c(NCCO)nc2ccccc21)c1ccc(Cl)cc1Cl`, with 22.3% (inactive); and `C/C(=C\c1ccccc1)C1NC(=O)c2c(sc3c2CCCC3)N1` (configuration not stated), with 67.6% (active); and `CC(=O)N1CCN(S(=O)(=O)c2cccc(C(=O)NC3CCC(C)CC3)c2)CC1` (configuration not stated), with 5.64% (inactive).

Consider `COc1ccccc1C(=O)NC(=S)Nc1ccccc1N1CCCCC1`, for which the inhibition was 50.5% (active). Then `CC(=O)c1cccc(-c2cnc3c(NC=O)cc(-c4cccc(C(=O)N(C)C)c4)cn23)c1`, with -8.12% (inactive).

For the compound `COc1ccc(C(C)=O)cc1CN1C(=O)NC2(CCCCC2C)C1=O` (configuration not stated), the inhibition is 19% (inactive). Regarding `Cn1c(-c2ccc(F)cc2)cc2onc(-c3ccccc3Cl)c2c1=O`, the inhibition was 6.78% (inactive). For `Cc1ccc(C(=O)N/C(=C\c2ccc(F)cc2)C(=O)NCCN2CCOCC2)cc1` the value was -5.95% (inactive); for `COC(=O)c1sc(NC(=O)c2ccc(OC)cc2OC)nc1C`, 66.7% (active); for `COc1ccc(-c2nn(-c3ccccc3)cc2CN2CCCO2)c(F)c1`, -17.1% (inactive).

As for `Cc1ccc2c(c1)N(CC(=O)N1CCCC(C)C1)C(=O)CO2` (configuration not stated), the inhibition is -0.08% (inactive). For `COCc1cc(C)nc(Nc2cc(C)ccc2C)c1C#N` the value was 0.76% (inactive); for `COc1ccccc1NC(=O)N1CCCC1C(=O)NCc1cccs1` (configuration not stated), 7.15% (inactive).

For `CC(=O)N1N=C(c2ccncc2)OC1(Cc1ccccc1)Cc1ccccc1`, the inhibition was 5.47% (inactive). For `O=C(CN(c1ccc2c(c1)OCCO2)S(=O)(=O)c1ccccc1)Nc1ccc2c(c1)OCO2` the value was -3.48% (inactive); for `Cc1ccc(C(=O)O/N=C(\N)c2ccccn2)cc1Cl`, 72.9% (active); for `O=C(N/N=C/c1ccsc1)c1cc(O)cc(O)c1`, -3.65% (inactive). For `CN1C(=O)c2ccc(NC(=O)C3CCCCC3)cc2C1=O` the value was -41% (inactive); for `CCOC(=O)C(=Cc1ccccc1OC)C(=O)OCC`, 36.4% (inactive); for `Fc1ccc2[nH]c3c(N4CCSCC4)ncnc3c2c1`, 59.8% (active). For `CCOC(=O)C1CCCN(C(=O)c2ccc(C)c(F)c2)CC1` (configuration not stated) the value was 1.56% (inactive); for `COc1ccc(-c2cc(C(=O)N(C)Cc3ccc(OC)c(OC)c3OC)c3ccccc3n2)cc1OC`, 19.6% (inactive); for `O=C(/C=C/NCc1ccc(F)cc1)c1ccccc1`, -45.6% (inactive). Regarding `Cc1cccc(OC(=O)c2sc3ncn(C)c(=O)c3c2C)c1`, the inhibition was -27.1% (inactive). Then `CSc1ncccc1C(=O)Nc1nc2ccc(F)cc2s1`, with 54.6% (active); and `Cc1ccc(S(=O)(=O)N(C)c2nc3ccccc3n3c(C(C)C)nnc23)cc1`, with 6.76% (inactive); and `COC(=O)C1=C(N)Oc2cc(C)oc(=O)c2C1c1cccnc1` (configuration not stated), with -1.83% (inactive). Then `O=C(C1CCCN(S(=O)(=O)c2ccccc2)C1)N1CCN(c2ccc(F)cc2)CC1` (configuration not stated), with 3.28% (inactive); and `COCCCNC(=O)CNC(=S)N(Cc1cc(OC)c(OC)c(OC)c1)C1CCCC1`, with 10.9% (inactive). Consider `NC(=O)C1CCN(C(=O)COc2ccc3c4c(c(=O)oc3c2)CCC4)CC1`, for which the inhibition is -10.9% (inactive). For `Cc1nc(Nc2ccc(S(=O)(=O)N3CCCC3)cc2)c2nnn(Cc3ccccc3)c2n1` the value was 22.5% (inactive); for `O=C(Nn1c(SCc2ccc([N+](=O)[O-])cc2)nc2ccccc2c1=O)c1ccc(F)cc1`, 36.3% (inactive).

For the compound `C=CC[n+]1c(-c2ccc(C)cc2)csc1NNC(=O)Nc1ccccc1`, the inhibition is 25.5% (inactive). Consider `CC(=O)c1ccc(NC(=O)C(C)N(C)CC(=O)Nc2ccccc2Cl)cc1` (configuration not stated), for which the inhibition is 7.44% (inactive). Then `O=[N+]([O-])c1ccc(N2CCN(S(=O)(=O)c3ccccc3)CC2)cc1N1CCc2ccccc2C1`, with -19.3% (inactive); and `COc1cccc(-c2cc3nc(NCc4ccccc4OC)n(C)c(=O)c3s2)c1`, with -20.1% (inactive); and `CN1CCN(c2ccncc2S(=O)(=O)N2CCCC2)CC1`, with -13.2% (inactive).

Regarding `COc1ccc(CN(C)C(=S)Nc2ccc(Cl)cc2Cl)cc1`, the inhibition was -7.98% (inactive).

As for `CCOC(=O)c1cnc(SCc2nc(N)nc(Nc3ccc(OC)cc3)n2)nc1N`, the inhibition is -4.61% (inactive). For `O=C(Nc1ccc2c(c1)OCO2)C1CC1(Cl)Cl` (configuration not stated) the value was -31.7% (inactive). Regarding `Cn1c(-c2ccc(C(F)(F)F)cc2)cc2onc(-c3ccccc3)c2c1=O`, the inhibition is 69.6% (active). For `Cc1ccc(SCC(=O)Nc2ccc3c(c2)OCCO3)cc1` the value was -62.5% (inactive); for `CCC(C)NC(=O)CN(C1CCCCC1)S(C)(=O)=O` (configuration not stated), -2.32% (inactive).

As to `Cc1onc(-c2ccc(Cl)cc2)c1-c1ccnn1S(=O)(=O)c1ccc(Cl)cc1`, the inhibition was -10.7% (inactive). Then `COc1ccc(C2C(C#N)=C(N)Oc3cc(N)ccc32)cc1OC` (configuration not stated), with -32.5% (inactive); and `COc1cc([C@H](Cc2ccccc2)NC(C)=O)oc(=O)c1`, with -27% (inactive). `CN(C)c1nc(=Nc2cccc(Cl)c2)ss1`: the inhibition is -31.5% (inactive). Then `COc1ccc(OC)c(C(=O)NC2CCCc3c2cnn3-c2cc(C)cc(C)c2)c1` (configuration not stated), with -13.7% (inactive); and `Cc1ccc(NC(=O)Nc2ccc3oc(C)nc3c2)cc1`, with -27.6% (inactive); and `COC(=O)CNS(=O)(=O)c1ccc(Cc2ccc(S(=O)(=O)NCC(=O)OC)cc2)cc1`, with 13.7% (inactive). For `COC(=O)Cc1[nH]n(-c2nc3ccccc3s2)c(=O)c1C(C)=Nc1ccc(OC)cc1` the value was 54.6% (active). Then `O=C(NCCS(=O)(=O)NCc1ccc(Cl)cc1)c1ccccc1`, with 4.3% (inactive); and `O=C(Oc1ccc(-c2nc(-c3ccccn3)no2)cc1)c1ccccc1`, with 60% (active); and `O=C(CSc1ncnc2scc(-c3ccccc3)c12)NCc1ccc2c(c1)OCO2`, with 22.3% (inactive).

On to `Cc1ccccc1CN(c1ccc(C(=O)NCC2CCCO2)cc1)S(C)(=O)=O` (configuration not stated), for which the inhibition was -8.79% (inactive). Then `CCc1c(O)cc2n(c1=O)-c1ccccc1C2(C)C`, with 4.14% (inactive). Then `N#Cc1c(/N=C/N2CCCC2)oc(-c2ccccc2)c1-c1ccccc1`, with 51.8% (active); and `O=C(Nc1ccccc1)Nc1nnc(COc2ccccc2F)s1`, with 53.5% (active). Take `CCOC(=O)CCCNC(=O)CN1C(=O)NC(CCc2ccccc2)C1=O` (configuration not stated): the inhibition is -5.07% (inactive). In the case of `C=CCC1(CC=C)CCCN1C(=O)CC1C(=O)NCCN1Cc1ccccc1OC` (configuration not stated), the inhibition was -17.8% (inactive).

In the case of `Cc1ccccc1NS(=O)(=O)CCCCC(Cl)(Cl)Cl`, the inhibition was 5.02% (inactive). For the compound `CC(NC(=O)COC(=O)c1ccc(Cl)cc1O)c1ccc(F)cc1` (configuration not stated), the inhibition is 4.75% (inactive). On to `COC(=O)c1ccccc1NC(=O)Cn1nc(C(F)(F)F)c2c1CCC2`, for which the inhibition was -27% (inactive). For the compound `CCC(=O)Nc1ccccc1C(=O)N1CCN(Cc2ccccc2)CC1`, the inhibition was 12.5% (inactive). As for `COc1c(C)cc(C(=O)C2CCCN(S(=O)(=O)c3c(C)noc3C)C2)cc1C` (configuration not stated), the inhibition was 50.3% (active).
